This is an account of results in PubChem BioAssay (EPA / NIEHS).

Values joined by “and” are separate entries in the source; they are usually repeats but may differ in a detail not shown here. Equal values may be shown once. Records with an inconclusive call do not appear. The source holds several records for some structures; these can differ, active in one and inactive in another. Active and inactive are the calls of the source. How the source made its calls: active means hit-call score of the fitted dose curve at least 0.9, where 1 is the maximum; inconclusive means response in the unintended direction; inactive means score below 0.9.

Broadly, the AC50 is the concentration giving half of the maximal activity seen.

Sequence of human CYP2J2, CYP2J2 (gene 1573) (P51589 whole entry, looked up): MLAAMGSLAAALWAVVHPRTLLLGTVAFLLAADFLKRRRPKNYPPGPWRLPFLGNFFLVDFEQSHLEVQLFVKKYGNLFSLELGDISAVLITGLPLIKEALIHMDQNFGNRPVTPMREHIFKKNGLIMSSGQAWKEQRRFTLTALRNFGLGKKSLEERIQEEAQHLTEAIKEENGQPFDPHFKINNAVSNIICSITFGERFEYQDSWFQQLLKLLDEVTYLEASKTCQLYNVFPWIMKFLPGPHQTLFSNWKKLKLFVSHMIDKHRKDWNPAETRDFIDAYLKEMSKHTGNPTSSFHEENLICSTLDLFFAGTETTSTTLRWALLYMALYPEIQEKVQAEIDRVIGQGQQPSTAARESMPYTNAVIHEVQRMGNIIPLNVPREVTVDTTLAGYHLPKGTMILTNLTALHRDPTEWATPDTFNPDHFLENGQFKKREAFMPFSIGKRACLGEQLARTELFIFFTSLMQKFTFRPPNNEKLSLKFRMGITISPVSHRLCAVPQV

The test has as its target human CYP2J2, CYP2J2 (gene 1573) (UniProt P51589). Put plainly: NVS_ADME_hCYP2J2: NovaScreen (NVS) CYP450-related Enzyme Activity (ADME) Assay for human CYP2J2 (AID 2283106). As to the method:
NVS_ADME_hCYP2J2 is a biochemical, single-readout assay that uses extracted gene-proteins in a cell-free assay. Measurements were taken 1 hour after chemical dosing in a 96-well plate.NVS_ADME_hCYP2J2 is one of one assay component(s) measured or calculated from the NVS_ADME_hCYP2J2 assay. It is designed to make measurements of enzyme activity, a form of enzyme reporter, as detected with fluorescence intensity signals by Fluorescence technology.Data from the assay component NVS_ADME_hCYP2J2 was analyzed into 1 assay endpoint. This assay endpoint, NVS_ADME_hCYP2J2, was analyzed in the positive analysis fitting direction relative to Acetonitrile as the negative control and baseline of activity. Using a type of enzyme reporter, loss-of-signal activity can be used to understand changes in the enzymatic activity as they relate to the gene CYP2J2. Furthermore, this assay endpoint can be referred to as a primary readout, because this assay has produced multiple assay endpoints where this one serves a enzymatic activity function. To generalize the intended target to other relatable targets, this assay endpoint is annotated to the cyp intended target family, where the subfamily is xenobiotic metabolism.
Binding assays used specific radioligands (tritiated, iodinated) with non-radioactive competitive displacement ligands in agonist or antagonist protocols (as indicated) and various reference compounds and inhibitors to titrate specific binding to receptors and transporters. Most enzyme assays (CYPs, kinases, phosphatases, proteases, HDACs) used recombinant protein and specific substrates (fluorescence mostly, some colorimetric and radioactive) and inhibitors, followed by a biochemical separation of substrate and product. All assays for the biochemical HTS were initially run in duplicate at a single concentration (10 uM for CYP450 assays and 25 uM for all others). Assay-chemical combinations meeting a pre-defined threshold (e.g., 30% inhibition and other criteria defined below) were then run in singleton concentration-response format with maximum concentration of 20 uM for CYPs and 50 uM for all others. Each assay was run with positive and negative controls, and concurrent controls on every plate. The follow-up (secondary) screen tested active chemical-pairs in concentration series, as well as a few additional assays not tested in the primary screen, some selected negative inactives, and several cases re-run in the concentration series for confirmatory purposes.
On to `CCN(CC)CCOc1ccc(C(=C(Cl)c2ccccc2)c2ccccc2)cc1`, for which the compound was classed as inactive; the AC50 is 4.08 µM (active) and 7.21 µM (active).

For the compound `CC(C)(c1ccc(O)cc1)c1ccc(O)cc1`, the AC50 is 4.93 µM (active).

In the case of `CCSC(=O)N(CC(C)C)CC(C)C`, the AC50 is 1.4 µM (active).

Consider `O=c1c(-c2ccc(O)cc2)coc2cc(O)cc(O)c12`, for which the AC50 was 979 nM (active) and 1.06 µM (active) and 443 nM (active).

For the compound `CCOC(=O)NCCOc1ccc(Oc2ccccc2)cc1`, the result was inactive.

For `C[C@]12CC[C@@H]3c4ccc(O)cc4CC[C@H]3[C@@H]1CC[C@@H]2O`, the result was inactive.

Turning to `Cc1nn(C)c(Oc2ccccc2)c1C=NOCc1ccc(C(=O)OC(C)(C)C)cc1`, the AC50 is 5.24 µM (active).

For the compound `C=CCOC(Cn1ccnc1)c1ccc(Cl)cc1Cl` (centres undefined), the AC50 was 0.166 µM (active).

Consider `C#CCOC(=O)[C@@H](C)Oc1ccc(Oc2ncc(Cl)cc2F)cc1`, for which the AC50 is 0.189 µM (active).

Regarding `C#C[C@]1(O)CC[C@H]2[C@@H]3CCc4cc(O)ccc4[C@H]3CC[C@@]21C`, the AC50 is 878 nM (active) and 2.68 µM (active) and 672 nM (active).

On to `N#CSCSc1nc2ccccc2s1`, for which the AC50 was 0.466 µM (active).

Turning to `Oc1ccc(C(c2ccc(O)cc2)C(Cl)(Cl)Cl)cc1`, the AC50 was 2.99 µM (active).

For `CCCCOCCOCCOCc1cc2c(cc1CCC)OCO2`, the AC50 was 0.116 µM (active).
